Records with an inconclusive call do not appear. Entries that show only a call come without a potency. Calls of active or inactive are those of the source. Calls follow the shape of the dose curve; as a rule, active = well fitted curve in the direction sought with a large enough effect; inconclusive = small, poorly fitted or top-dose-only effect, or another doubt; inactive = no such curve, though single readings can be large; an effect the other way counts as inactive or inconclusive.

Sequence of ATP-dependent 6-phosphofructokinase (Trypanosoma brucei brucei) (O15648 whole entry, looked up): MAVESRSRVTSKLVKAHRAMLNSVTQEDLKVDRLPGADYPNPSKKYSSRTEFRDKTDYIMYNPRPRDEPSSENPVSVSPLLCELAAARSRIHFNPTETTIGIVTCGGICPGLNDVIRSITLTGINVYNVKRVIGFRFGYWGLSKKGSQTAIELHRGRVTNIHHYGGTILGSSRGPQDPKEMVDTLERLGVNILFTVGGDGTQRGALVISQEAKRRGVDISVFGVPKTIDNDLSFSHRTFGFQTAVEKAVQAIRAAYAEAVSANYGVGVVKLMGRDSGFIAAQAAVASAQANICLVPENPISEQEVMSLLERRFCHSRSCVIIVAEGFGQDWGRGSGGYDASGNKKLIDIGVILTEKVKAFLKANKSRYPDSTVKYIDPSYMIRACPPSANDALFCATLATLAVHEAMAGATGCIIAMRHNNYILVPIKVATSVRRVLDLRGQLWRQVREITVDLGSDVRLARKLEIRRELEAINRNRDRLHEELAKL
Sequence of Ubiquitin carboxyl-terminal hydrolase 1 (Homo sapiens) (O94782 whole entry, looked up): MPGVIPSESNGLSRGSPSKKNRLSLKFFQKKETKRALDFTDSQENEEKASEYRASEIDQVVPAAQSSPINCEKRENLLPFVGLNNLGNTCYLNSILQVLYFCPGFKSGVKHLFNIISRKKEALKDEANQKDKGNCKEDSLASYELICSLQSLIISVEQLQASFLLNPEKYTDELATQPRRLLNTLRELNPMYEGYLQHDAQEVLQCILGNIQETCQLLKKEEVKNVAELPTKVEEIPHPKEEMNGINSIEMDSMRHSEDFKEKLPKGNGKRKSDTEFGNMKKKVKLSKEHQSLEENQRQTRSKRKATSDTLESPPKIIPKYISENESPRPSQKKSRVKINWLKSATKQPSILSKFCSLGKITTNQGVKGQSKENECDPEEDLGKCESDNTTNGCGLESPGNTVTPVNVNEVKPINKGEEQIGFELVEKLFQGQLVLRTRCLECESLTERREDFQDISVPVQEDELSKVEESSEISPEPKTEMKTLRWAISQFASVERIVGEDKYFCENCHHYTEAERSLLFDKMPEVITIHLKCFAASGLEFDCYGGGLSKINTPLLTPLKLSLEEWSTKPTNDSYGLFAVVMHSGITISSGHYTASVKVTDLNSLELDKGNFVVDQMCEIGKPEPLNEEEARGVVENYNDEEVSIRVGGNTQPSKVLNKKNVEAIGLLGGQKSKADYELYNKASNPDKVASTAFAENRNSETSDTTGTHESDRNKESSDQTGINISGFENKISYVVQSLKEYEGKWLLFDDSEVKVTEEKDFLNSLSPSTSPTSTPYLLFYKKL
Sequence of Luciferin 4-monooxygenase (Photinus pyralis) (P08659 whole entry, looked up): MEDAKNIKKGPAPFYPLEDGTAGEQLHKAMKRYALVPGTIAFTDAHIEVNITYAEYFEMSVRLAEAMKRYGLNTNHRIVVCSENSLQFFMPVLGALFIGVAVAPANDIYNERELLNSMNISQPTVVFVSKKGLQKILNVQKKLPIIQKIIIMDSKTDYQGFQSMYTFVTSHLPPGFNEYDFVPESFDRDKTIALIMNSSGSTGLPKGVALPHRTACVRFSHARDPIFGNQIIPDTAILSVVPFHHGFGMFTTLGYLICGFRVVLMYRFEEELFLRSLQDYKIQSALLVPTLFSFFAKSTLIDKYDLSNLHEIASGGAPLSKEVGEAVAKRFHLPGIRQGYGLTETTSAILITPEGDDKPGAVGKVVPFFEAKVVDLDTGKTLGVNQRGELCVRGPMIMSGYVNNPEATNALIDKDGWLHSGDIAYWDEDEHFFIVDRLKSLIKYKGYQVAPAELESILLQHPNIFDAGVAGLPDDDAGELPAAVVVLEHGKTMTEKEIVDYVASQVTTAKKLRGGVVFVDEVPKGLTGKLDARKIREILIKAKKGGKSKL

The first experiment concerns the target ATP-dependent 6-phosphofructokinase (Trypanosoma brucei brucei) (UniProt O15648). Kind of experiment: qHTS Assay to Find Inhibitors of T. brucei phosphofructokinase: hit validation (AID 492961).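 Also: luminescence reports ADP formed as PFK phosphorylates fructose-6-phosphate with ATP.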 The note with it: T. brucei PFK, ADP-Glo luminescence; series mostly up to 51.4 µM. The method in brief: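 Measures ADP output of PFK (1.25 nM) at 0.1 mM ATP, 0.5 mM F6P, pH 8.0 TEA buffer with 5 mM MgCl2. No-enzyme wells define full inhibition; uninhibited enzyme wells define zero.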
(In general: In qHTS, concentration-response curves come from the screen itself.)
On to `C[C@]12CC[C@H]3c4ccc(O)cc4CC[C@@H]3[C@H]1CC[C@@H]2OC(=O)CCC1CCCC1`, for which the compound was called inactive.
For `CC(C)(C)NC[C@@H](O)c1ccc(O)c(CO)n1`, the outcome was inactive.
Same read-out and setting: as for `NS(=O)(=O)c1cc2c(cc1Cl)N[C@H](Cc1ccccc1)NS2(=O)=O`, the entry is “inactive”.

Another experiment has as its target Ubiquitin carboxyl-terminal hydrolase 1 (Homo sapiens) (UniProt O94782). The experiment in a line: Inhibitors of USP1/UAF1: Pilot qHTS (AID 504865). Also: nearly all actives have a fitted effect of over 35% in size. Also: potency is read from the fitted curve at half-maximal effect. The settings on record: purified USP1/UAF1, Ub-rhodamine cleavage fluorescence; series mostly up to 114 µM. In outline: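 USP1/UAF1 complex (1nM) preincubated with compound 15 min at room temperature, then Ub-Rho substrate (150nM final) added. Fluorescence read kinetically at 480/540 nm, 6 reads every 60 seconds. Buffer: 50mM HEPES pH 7.8, 0.5mM EDTA, 0.1 mg/ml BSA, 1mM TCEP, 0.01% Tween-20.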
For the compound `COc1ccc2cc1Oc1ccc(cc1)C[C@H]1c3cc(c(OC)cc3CCN1C)Oc1c(OC)c(OC)cc3c1[C@@H](C2)N(C)CC3`, the Potency entry is “inactive”.
For `CN(C)c1ccc(-c2cc(NCc3ccccc3)ncn2)cc1`, the Potency result is “inactive”.
The same measure, in the same setting: the result for `COc1ccccc1-c1nc(NCc2ccccc2)c2ccccc2n1` reads 11.2 µM (active); that for `Cc1cn([C@H]2C[C@H](N=[N+]=[N-])[C@H](CO)O2)c(=O)[nH]c1=O`, “inactive”.
On the same count and under the same terms, the result for `CN(C)Cc1ccccc1-c1ccc2ncnc(NC3CCNCC3)c2c1` reads “inactive”.
The same measure, in the same setting: as for `CNc1ncncc1-c1ccc(C(=O)N(C)C)cc1`, the entry is “inactive”; as for `CC(C)(C)NC[C@@H](O)c1ccc(O)c(CO)n1`, “inactive”.
Take `NS(=O)(=O)c1cc2c(cc1Cl)N[C@H](Cc1ccccc1)NS2(=O)=O`: the Potency entry was “inactive”.

Another experiment concerns the target Luciferin 4-monooxygenase (Photinus pyralis) (UniProt P08659). Kind of experiment: Biochemical firefly luciferase enzyme assay for NPC (AID 624030).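 Also: purified P. pyralis luciferase at 10 nM with luciferin and ATP substrate; nearly all actives have a fitted effect of over 70% in size.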 The settings on record: purified P. pyralis luciferase, luminescence, 5 min; series mostly up to 58.6 µM. In outline: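 Direct inhibition of firefly luciferase enzyme (10 nM final, 50 mM Tris Acetate) assessed by luminescence within 5 minutes. Percent activity scaled between DMSO and PTC124 positive control, with concentration-effect curves classified by fit quality and response.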
As for `C[C@]12CC[C@H]3c4ccc(O)cc4CC[C@@H]3[C@H]1CC[C@@H]2OC(=O)CCC1CCCC1`, the outcome was inactive.
Still for that read-out and setting: the result for `Cc1cn([C@H]2C[C@H](N=[N+]=[N-])[C@H](CO)O2)c(=O)[nH]c1=O` reads “inactive”.
For `O=C(O)[C@@H](S)[C@H](S)C(=O)O`, the outcome was inactive.
Still for that read-out and setting: the result for `CC(C)(C)NC[C@@H](O)c1ccc(O)c(CO)n1` reads “inactive”.
The same measure, in the same setting: the result for `NS(=O)(=O)c1cc2c(cc1Cl)N[C@H](Cc1ccccc1)NS2(=O)=O` reads “inactive”.

Tested on in a further experiment: not listed separately
The experiment in a line: S16 Schwann cell viability assay (CellTiter-Glo assay) (AID 624031).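 Also: native untransfected S16 rat Schwann cells; nearly all actives have a fitted effect of over 70% in size.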 The settings on record: S16 rat Schwann cells viability, 24 h; series mostly up to 57.5 µM. The method in brief: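 Cells were seeded at 500-750 per well in phenol red-free DMEM with 10% FBS and left overnight. Compounds or DMSO were pinned in, incubation ran 24 h at 37 °C/5% CO2, then CellTiter-Glo reagent was added and luminescence measured.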
On the technique in general: ATP-based viability assays read luminescence as a measure of living cells.
Regarding `CN(C)[C@H]1C(=O)C(C(=O)NCN2CCCC2)=C(O)[C@]2(O)C(=O)C3=C(O)c4c(O)cccc4[C@](C)(O)[C@H]3C[C@H]12`, the Potency entry is “inactive”.
Still for that read-out and setting: as for `Cc1cn([C@H]2C[C@H](N=[N+]=[N-])[C@H](CO)O2)c(=O)[nH]c1=O`, the entry is “inactive”.
The same measure, in the same setting: as for `O=C(O)[C@@H](S)[C@H](S)C(=O)O`, the entry is “inactive”; as for `CC(C)(C)NC[C@@H](O)c1ccc(O)c(CO)n1`, “inactive”.

Tested on in a further experiment: not listed separately
The experiment in a line: S16 Schwann cell PMP22 intronic element firefly luciferase assay (AID 624032). Also: nearly all actives have a fitted effect of over 30% in size. The settings on record: S16 rat Schwann cells, PMP22 element FLuc, 24 h; series mostly up to 57.5 µM. The method in brief: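 Luciferase reporter of PMP22 intronic-element expression in stably transfected S16 rat Schwann cells, read by ONE-Glo luminescence after 24 h compound exposure at 37 C. Activity scaled between DMSO (0%) and positive-control PTC124; concentration-effect curves quality-classified.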
Regarding `CN(C)[C@H]1C(=O)C(C(=O)NCN2CCCC2)=C(O)[C@]2(O)C(=O)C3=C(O)c4c(O)cccc4[C@](C)(O)[C@H]3C[C@H]12`, the Potency entry was “inactive”.
As to `Cc1cn([C@H]2C[C@H](N=[N+]=[N-])[C@H](CO)O2)c(=O)[nH]c1=O`, the Potency entry was “inactive”.
On the same count and under the same terms, as for `NS(=O)(=O)c1cc2c(cc1Cl)N[C@H](Cc1ccccc1)NS2(=O)=O`, the entry is “inactive”.

The values above are taken from PubChem BioAssay (NCATS).
